LYP act: LYP (human) phosphatase activation | Q9Y2R2 | hit rate 0.11% among 96,000 | activation, % at 2 µM | recombinant LYP, DiFMUP fluorescence; 0 = plate median, 100 = signal doubled;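 active = activation at 2 µM above a set limit, the mean plus 5 SD, cut at about 37% in these data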
Target sequence (Q9Y2R2 whole entry, looked up): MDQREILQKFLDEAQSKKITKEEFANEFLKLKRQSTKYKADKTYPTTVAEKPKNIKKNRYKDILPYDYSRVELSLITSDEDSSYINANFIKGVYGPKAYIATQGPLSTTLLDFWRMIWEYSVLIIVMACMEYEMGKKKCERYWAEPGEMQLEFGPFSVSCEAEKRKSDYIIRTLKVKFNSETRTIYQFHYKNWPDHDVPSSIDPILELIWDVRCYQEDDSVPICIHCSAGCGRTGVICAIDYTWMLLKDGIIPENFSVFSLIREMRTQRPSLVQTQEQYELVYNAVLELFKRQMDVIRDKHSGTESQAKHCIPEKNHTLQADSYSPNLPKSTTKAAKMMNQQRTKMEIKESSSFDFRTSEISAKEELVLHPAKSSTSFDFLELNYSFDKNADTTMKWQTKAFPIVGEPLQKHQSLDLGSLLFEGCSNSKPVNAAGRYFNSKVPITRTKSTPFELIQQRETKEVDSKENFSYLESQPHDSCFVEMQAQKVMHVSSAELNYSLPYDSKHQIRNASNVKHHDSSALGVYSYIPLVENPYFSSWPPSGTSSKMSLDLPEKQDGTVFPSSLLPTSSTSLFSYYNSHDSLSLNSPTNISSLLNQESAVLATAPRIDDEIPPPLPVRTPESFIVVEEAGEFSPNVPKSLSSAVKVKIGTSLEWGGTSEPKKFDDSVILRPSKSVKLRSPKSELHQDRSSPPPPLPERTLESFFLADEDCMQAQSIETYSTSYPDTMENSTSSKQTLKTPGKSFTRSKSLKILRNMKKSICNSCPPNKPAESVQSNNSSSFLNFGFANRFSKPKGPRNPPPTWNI
Measles CPE: protection of cells from measles virus. Measles virus-infected cells, CPE protection, absorbance. protection (pct of control), % at 4 µM. hit rate 1.5% among 140,000; in the data active = protection mostly above about 24%, no sharp cut-off; inactive = mostly below about 26%
LYP inh 2: blocks human PTPN22 phosphatase activity; Q9Y2R2; recombinant LYP catalytic domain, DiFMUP fluorescence; inhibition, % at 2 µM; hit rate 0.21% among 96,000;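 active = inhibition at 2 µM at or above a set limit, the screen mean plus 3 SD, cut at about 24% in these data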;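 also: 0% = DMSO with enzyme and 100% = enzyme fully blocked by orthovanadate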
An asterisk follows results filed as active. In the library only some 1.7% were active in any assay of this set; here they are far more common.

CC(C)c1onc(C(=O)N2CCCCC2)c1[N+](=O)[O-] was read as Measles CPE 8.7.
[O-][N+]1=C(c2cccs2)CN(O)C1 was read as LYP act 6.0, Measles CPE 34.3* and LYP inh 2 -3.6.
Screening COc1ccccc1N1CCN(Cc2cccs2)CC1 returned LYP act 9.1, Measles CPE 95.9* and LYP inh 2 -6.6.
Screening CC(C)Sc1nc(SCC(=O)NCc2ccco2)c2c3c(sc2n1)COC(C)(C)C3 returned Measles CPE 6.3.
Cc1ccc(NCCNc2ccc(C)cc2)cc1 was read as LYP act 3.7, Measles CPE 15.0 and LYP inh 2 -4.4.
`Nc1nc(NC(=O)c2cccc(S(=O)(=O)N3CCCCCC3)c2)nc(-c2ccccc2)n1` gave LYP act -3.7, Measles CPE 14.8 and LYP inh 2 3.0.
`CCN=c1scc(-c2ccccc2)n1/N=C/c1ccccn1` gave Measles CPE 61.9*.
Cc1nc2ncnn2c(N2CCN(C(c3ccccc3)c3ccccc3)CC2)c1C was read as LYP act -8.1, Measles CPE 52.9* and LYP inh 2 6.0.
Screening COc1cccc(NC(=O)N2CCC(N3CCCCC3)CC2)c1 returned LYP act 11.4, Measles CPE 15.2 and LYP inh 2 -15.4.
For CCOCCn1cnc2sc(C(=O)NCC(=O)OCC)c(C)c2c1=O the results were Measles CPE 13.5.
O=C1CC(N2CCOCC2)C(=O)N1CCc1ccccc1 (stereo not given) was read as LYP act -0.9, Measles CPE 14.7 and LYP inh 2 0.8.
`C1=C(CCNc2nnnn2-c2ccccc2)CCCC1` gave LYP act -1.3, Measles CPE 8.4 and LYP inh 2 -1.2.
For O=C(NCc1ccco1)C(c1ccccc1)N(CC1CCCO1)C(=O)Cn1nnc2ccccc21 (stereo not given) the results were LYP act -10.9, Measles CPE 1.6 and LYP inh 2 9.5.
For CCCN1C(=O)C(NC(=O)c2ccncc2)(C(F)(F)F)C2=C1CC(C)(C)CC2=O (stereo not given) the results were LYP act -4.0, Measles CPE 5.0 and LYP inh 2 4.6.
For Cc1ccc(NC(=O)CN2C(=O)S/C(=C/c3ccc(-c4cc(C(=O)O)ccc4C)o3)C2=O)cc1C the results were LYP act -33.3, Measles CPE 21.8 and LYP inh 2 34.8*.
For COc1ccccc1CNC(=O)C1CC(c2ccccc2[N+](=O)[O-])=NO1 (stereo not given) the results were LYP act 1.0, Measles CPE 2.7 and LYP inh 2 3.5.
CCOC(=O)c1c(N2C(=O)Nc3cc(Cl)c(Cl)cc3N2O)sc2c1CCCCC2 was read as LYP act -30.0, Measles CPE 15.6 and LYP inh 2 32.2*.
CCCCOc1cccc(C(=O)NC(=S)Nc2cccc(NC(=O)c3ccccc3Cl)c2)c1 was read as Measles CPE 13.6.
`CC1(C)CC(=O)c2cnc(NCC3CCCO3)nc2C1` (stereo not given) gave LYP act -11.5, Measles CPE 29.7* and LYP inh 2 13.5.
`CC1(C)NC(=O)N(CCCOc2ccc(Br)cc2Cl)C1=O` gave LYP act -2.2, Measles CPE 56.8* and LYP inh 2 3.5.
For CC(=O)Nc1ccc(/C=N/OCC(=O)Nc2ccc(C)cc2)cc1 the results were Measles CPE 37.7*.
`Cn1c(CNc2nc3ccccc3n2CCN2CCCCC2)nc2ccccc21` gave LYP act -8.8, Measles CPE 3.0 and LYP inh 2 11.8.
Screening Cn1c(-c2ccc(F)cc2)cnc1NCc1ccccc1 returned LYP act 5.4, Measles CPE 4.5 and LYP inh 2 0.9.
OCCn1c(CSc2nc3ccccc3n2CCO)nc2ccccc21 was read as LYP act 2.6, Measles CPE 13.1 and LYP inh 2 -3.7.
Screening CC(=O)c1ccc(NC(=O)Nc2ccc3c(c2)N(C)C(=O)CS3)cc1 returned LYP act 12.8, Measles CPE 14.3 and LYP inh 2 -13.6.
COc1cccc(C2=NOC(C(=O)NCc3ccccc3)C2)c1 (stereo not given) was read as LYP act -8.6, Measles CPE 23.5* and LYP inh 2 7.9.
For Cc1cc(S(=O)(=O)N(Cc2ccccn2)Cc2ccco2)ccc1-n1cnnn1 the results were Measles CPE 4.9.
Screening COc1c2c(nc3occc13)C(CCC(C)(C)O)(OC)C(O)CC2 (stereo not given) returned LYP act 6.0, Measles CPE 76.0* and LYP inh 2 -7.5.
COC1=Cc2c(ccc3ccc(=O)oc23)OC1(C)C was read as Measles CPE 1.0.
`COc1ccc2oc(=O)c(-c3nc4ccccc4o3)cc2c1` gave LYP act 3.0, Measles CPE 2.0 and LYP inh 2 -6.2.
Cn1nnc(C(O)CNCc2cccs2)n1 (stereo not given) was read as LYP act -4.2, Measles CPE 5.7 and LYP inh 2 2.5.
Screening CC1(C)NC(=O)N(CCCCOc2ccc(Br)cc2Cl)C1=O returned LYP act -3.3, Measles CPE 7.6 and LYP inh 2 2.2.
`Cc1nn(-c2ccccn2)c(C)c1Oc1ccccc1O` gave LYP act -5.9, Measles CPE 0.4 and LYP inh 2 6.5.
For CCOC(=O)Cc1csc(/C(=N/O)C(N)=O)n1 the results were LYP act -8.4, Measles CPE 32.8* and LYP inh 2 8.0.
Nc1c(C(=O)N/N=C/c2cccnc2)cnn1-c1ccccc1 was read as Measles CPE 4.6.
Screening O=C1CC(N2CCN(c3ccccc3)CC2)C(=O)N1CCc1ccccc1 (stereo not given) returned Measles CPE 39.6*.
`O=C(COC(=O)c1cc(S(=O)(=O)N2CCOCC2)ccc1O)NCCc1ccccc1` gave LYP act -3.0, Measles CPE 39.1* and LYP inh 2 4.5.
`COc1ccc(S(=O)(=O)N2CCN(c3ccccc3OC)CC2)cc1OC` gave LYP act 0.9, Measles CPE 9.6 and LYP inh 2 -4.2.
CC(=O)NC(CCS(C)(=O)=O)C(=O)Nc1cccc(C)c1 (stereo not given) was read as LYP act 4.3, Measles CPE 1.6 and LYP inh 2 -5.4.
For COc1ccc(OCCC(=O)OCc2c(C)noc2C)cc1 the results were LYP act -11.0, Measles CPE 35.1* and LYP inh 2 13.7.
`Cc1c2c(nc3nc4ccccc4n13)CC(C)(C)CC2=O` gave LYP act 8.0, Measles CPE 2.5 and LYP inh 2 -4.7.
`COC(=O)c1nn(-c2ccccc2)c(=O)cc1Oc1ccc(Cl)cc1` gave LYP act 3.4, Measles CPE 16.5 and LYP inh 2 -1.0.
`COc1ccc(/C=N/Nc2nnc(-c3ncc[nH]3)c3ccccc23)cc1` gave LYP act -2.5, Measles CPE 3.3 and LYP inh 2 4.1.
CCn1c(SCC(=O)N2CCC(C)CC2)nnc1-c1ccc(S(=O)(=O)N2CCN(C)CC2)cc1 was read as LYP act 11.9, Measles CPE 32.2 and LYP inh 2 -15.0.
For O=C(COC(=O)CCCNC(=O)c1ccc(Cl)cc1)NCc1ccccc1Cl the results were LYP act -1.0, Measles CPE 2.5 and LYP inh 2 2.8.
For O=C(c1cccs1)N1CCC(c2ccccc2)C1 (stereo not given) the results were LYP act 6.7, Measles CPE 6.1 and LYP inh 2 -6.8.

Source: PubChem BioAssay (several laboratories)
